# G9a inh – G9a (human) methyltransferase inhibition. Q96KQ7. G9a H3K9 monomethylation, AlphaScreen, 2 h. Potency, µM (titrated, usually from 102 µM), usual class: inhibitors. hit rate 8.8% among 350,000. AID 504332; note: nearly all actives have a fitted effect of over 75% in size
#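 Signal arises when biotinylated H3K9 peptide, once monomethylated, bridges streptavidin donor and antibody-captured acceptor beads. Enzyme at 20 nM was preincubated 15 min with test compounds; peptide 500 nM and SAM 20 uM then reacted for 2 h.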
# Sfp inh – blocks B. subtilis Sfp PPTase activity; Q9F4F7; Biochemical Sfp PPTase activity, qHTS; Potency, µM, most hits filed as inhibitors; hit rate 3.5% among 310,000; AID 1490;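 note: the enzyme is Sfp with the accession as filed and its product quenches rhodamine fluorescence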
#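 Step 1, compound plus 15 nM Sfp-PPTase, 15 min, room temperature. Step 2, add rhodamine-CoA (5 uM) and BHQ-2-YbbR (12.5 uM). Step 3, read 525/598 nm fluorescence at 0 and 30 min.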
# L3MBTL1 inh – L3MBTL1 (human) inhibition. Q9Y468. Potency, µM (titrated, usually from 57.1 µM), actives largely listed as inhibitors. AlphaScreen L3MBTL1–H3K9me1 peptide binding. hit rate 0.66% among 230,000; note: nearly all actives have a fitted effect of over 60% in size
# Target sequence (Q9Y468 whole entry, looked up): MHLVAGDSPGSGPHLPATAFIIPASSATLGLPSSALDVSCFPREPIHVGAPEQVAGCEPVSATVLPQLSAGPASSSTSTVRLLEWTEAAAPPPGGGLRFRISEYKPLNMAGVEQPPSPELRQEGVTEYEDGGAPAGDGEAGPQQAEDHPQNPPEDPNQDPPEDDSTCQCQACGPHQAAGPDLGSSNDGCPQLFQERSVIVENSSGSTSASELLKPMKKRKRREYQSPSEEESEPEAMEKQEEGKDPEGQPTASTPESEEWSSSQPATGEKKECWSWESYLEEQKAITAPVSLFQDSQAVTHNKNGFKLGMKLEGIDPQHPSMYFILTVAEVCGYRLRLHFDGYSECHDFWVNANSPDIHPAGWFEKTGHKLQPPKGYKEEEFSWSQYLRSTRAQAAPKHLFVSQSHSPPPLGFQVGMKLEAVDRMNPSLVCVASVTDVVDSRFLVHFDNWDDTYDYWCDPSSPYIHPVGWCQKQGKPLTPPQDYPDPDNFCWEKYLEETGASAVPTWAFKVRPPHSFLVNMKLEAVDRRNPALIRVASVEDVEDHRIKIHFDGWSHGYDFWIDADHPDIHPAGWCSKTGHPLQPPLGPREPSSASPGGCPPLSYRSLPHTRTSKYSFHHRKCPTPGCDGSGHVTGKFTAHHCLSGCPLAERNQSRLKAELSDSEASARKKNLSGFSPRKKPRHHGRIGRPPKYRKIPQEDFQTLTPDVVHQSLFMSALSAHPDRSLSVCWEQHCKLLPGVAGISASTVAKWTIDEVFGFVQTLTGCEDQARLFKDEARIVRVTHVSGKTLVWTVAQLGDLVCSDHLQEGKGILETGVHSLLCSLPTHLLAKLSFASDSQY
#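 AlphaScreen proximity signal between nickel-chelate acceptor and streptavidin donor beads (final 10 ug/mL) reports binding of 50 nM L3MBTL1 to 75 nM biotin-H3 K9me1 peptide; complex incubated with compounds 30 min at room temperature; cefsulodin titration as control.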
# BAZ2B inh – inhibitors of human BAZ2B bromodomain | AlphaScreen BAZ2B-H3K14Ac peptide displacement | hit rate 4.4% among 360,000 | Potency, µM (series often up to 114 µM), most hits filed as inhibitors | Q9UIF8; note: nearly all actives have a fitted effect of over 60% in size
#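 AlphaScreen luminescence quantifies BAZ2B engagement of H3K14Ac peptide; the protein and biotinylated peptide are both at 50 nM final, buffer PBS pH 7.4 with 0.01% Tween-20, all steps at room temperature.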
# HP1b chromo inh – blocks HP1-beta chromodomain binding to methylated histone tails; Potency, µM (highest dose often 114 µM), actives largely listed as inhibitors; AlphaScreen HP1-beta / biotin-H3K9me3 peptide binding; hit rate 0.56% among 390,000; note: nearly all actives have a fitted effect of over 70% in size
#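 HP1-beta protein (50 nM final) preincubated 30 min at room temperature with biotinylated H3(1-18)K9me3 peptide (50 nM) in PBS pH 7.4, 0.01% Tween-20, then compound added for 30 min. AlphaScreen streptavidin donor/nickel chelate acceptor beads (10 ug/mL final), 30 min dark, luminescence read.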
# JMJD2A Tudor – JMJD2A Tudor domain (human) inhibition; O75164; AlphaScreen JMJD2A-Tudor / H3K4me3 peptide binding; AID 504339; hit rate 4.4% among 390,000; Potency, µM (series often up to 114 µM), usual class: inhibitors; note: nearly all actives have a fitted effect of over 50% in size
# A number is an active result; – = inactive; ? = inconclusive; · = no result shown; [ ] = dose if it differs, or a comment. A selection: hits, their analogues and other compounds. The true share with any hit is near 12%. Calls come from the whole dose curve; as a rule, active = well fitted curve in the direction sought with a large enough effect; inconclusive = small, poorly fitted or top-dose-only effect, or another doubt; inactive = no such curve, though single readings can be large; an effect the other way counts as inactive or inconclusive.
SMILES,G9a inh,Sfp inh,L3MBTL1 inh,BAZ2B inh,HP1b chromo inh,JMJD2A Tudor
CCOC(=O)c1c(O)c(Cl)c(C)[nH]c1=O,–,–,·,·,–,79µM
CNC(=S)N/N=C(\C)c1ccc2c(c1)OCO2,?,79.4µM,–,?,–,–
COc1ccc(NC(=O)C2CCN(S(=O)(=O)c3c(C)noc3/C=C/c3ccco3)CC2)cc1,–,·,·,·,–,10µM
Cn1c(CCNC(=O)OC(C)(C)C)n[nH]c1=S,?,–,–,–,–,39.8µM
CN(C)c1ccc(C(=C2C=CC(=[N+](C)C)C=C2)c2ccccc2)cc1,11µM,50µM,·,·,·,·
COc1ccc(/C=C/C(=O)c2ccccc2)cc1COc1ccccc1F,·,89.1µM,–,–,–,–
Cc1onc(-c2ccccc2Cl)c1C(=O)NC1CCCCCC1,–,–,·,–,–,–
CC(C)N(C(=O)CN1C(=O)C(=O)c2ccccc21)c1ccccc1,–,–,–,–,–,–
COc1ccc(/C=N/NC(=O)c2ccccc2O)cc1Cn1cc([N+](=O)[O-])cn1,–,–,–,–,–,–[11.4 µM]
CCOC(=O)c1c(-c2ccc(F)cc2)csc1NC(=O)CCN1CCOCC1,8.9µM,?,–,40µM,?,1.8µM
CCc1cccc(NC(=O)CCN2C(=O)c3ccccc3Sc3ncccc32)c1,–,·,·,?,–,–
COC(=O)[C@H](C)NC(=O)NCc1ccccc1,?,–,?,–,–,–
CC(C)CC(=O)Nc1ccc(Oc2ccc(NC(=O)CC(C)C)cc2)cc1,–,–,–,–,–,–
O=C(O)C=C(Br)Br,·,–,·,–,–,–
COc1ccccc1Nc1nn2c(=O)c3ccc(C(=O)NCc4cccnc4)cc3nc2s1,–,–,·,56µM,·,·
Cc1nnsc1C(=O)Oc1ccccc1Cl,?,·,·,–,–,–
Cc1c(O)ccc(-c2n[nH]c(C(=O)O)c2-c2nc3ccccc3s2)c1O,44.7µM,–,–,?,–,–
COCC(=O)Nc1nc(-c2ccccc2)c(C)s1,44.7µM,–,–,–,–,–
COC(=O)[C@@H]1C[C@@H]2CC[C@@H](O)C[C@@H]2N1Cc1ccc(N2CCOCC2)cc1,·,–,·,·,·,·
COc1cc(OC)c(OC)cc1CN1CCc2ccccc2C1,12.6µM,–,·,?,?,56.2µM
COc1ccc(-c2ncc3ccccn23)cc1OC,14µM,?,–,32µM,?,3.5µM
Clc1ccc(-c2nnnn2-c2ccc(Cl)cc2)cc1,–,–,–,–,–,–
CC(C)C[C@@H](CC(=O)N[C@@H](CCCN)CC(=O)N[C@@H]1CCNC[C@H]1C(=O)N[C@H](CC(=O)N[C@@H](CCC(=O)O)CC(=O)O)Cc1ccccc1)NC(=O)[C@@H]1CNCC[C@H]1N,·,–,·,·,·,·
O=C(N/N=C/c1ccc(N2CCOCC2)s1)c1ccccc1Cl,?,–,–,–,–,?
O=C(CSC1=NC(=O)C(Cc2ccccc2)C(=O)N1)Nc1ncc(Br)cc1Br (configuration not stated),–,?,·,–,–,–
SMILES,G9a inh,Sfp inh,L3MBTL1 inh,BAZ2B inh,HP1b chromo inh,JMJD2A Tudor
COc1cccc(NC(=O)N2CCN3CCCCC3C2)c1 (configuration not stated),–,·,·,–,–,–
C=CCN(c1ccc(C(=O)Nc2ccc(NC(C)=O)cc2)cc1)S(C)(=O)=O,–,–,·,–,–,14.1µM
O=C(c1ccc(F)cc1)N1CCN(Cc2ccccc2Br)CC1,10µM,?,–,?,?,25µM
C#CCSc1nnnn1-c1ccc(OCC)cc1,50µM,–,–,–,–,–
CCc1ccccc1NC(=O)Cn1nnc(C(=O)OC)c1C(=O)OC,–,·,·,–,–,–
CN(C)c1ccc(/C=N/NC(=O)c2ccccc2O)o1,28µM,16µM,·,–,–,–
COc1ccc(NS(=O)(=O)c2ccc(O)c(NS(=O)(=O)c3ccc(NC(C)=O)cc3)c2)cc1,·,·,–,·,–,–
CCc1ccccc1NC(=O)CSc1nc2n[nH]c(C)c2c(=N)n1-c1cccc(C)c1,–,·,·,–,–,–
COc1ccc(CNC(=S)Nc2ccc3nc(N4CCN(C)CC4)cc(C)c3c2)cc1,45µM,–,·,?,–,?
COc1ccc(-c2noc(-c3ccc(NC4CCCCC4)c([N+](=O)[O-])c3)n2)cc1,?,·,·,–,–,–
Cc1nn(-c2ccccc2)c(N)c1Sc1ccccc1[N+](=O)[O-],–,–,–,?,–,?
COc1ccc(CCn2c(=S)[nH]c(=O)c3nccnc32)cc1OC,·,·,·,·,–,–
Cc1cc(C(=O)COC(=O)c2cc(O)c3ccccc3c2O)c(C)n1CC1CCCO1 (configuration not stated),10µM,79.4µM,?,50.1µM,28.2µM,31.6µM
COc1cnc(-c2ccccn2)nc1Oc1ccccc1Cl,–,–,–,50µM,–,–
Nc1ccc(C(=O)Nc2ccc(OC(F)(F)C(F)F)c(NC(=O)c3ccc(N)cc3)c2)cc1,?,–,–,–,–,–
CSCC[C@H](NC(=O)N1CCn2c1nc1ccccc12)C(=O)NCc1ccco1,79µM,–,·,?,?,45µM
CCN(CC)c1ncnc2sc3c(c12)CCC3,40µM,–,–,–,–,–
COc1ccc(CNc2cc(C)nc3ccc(OC)cc23)cc1,35µM,–,·,–,–,–
CCOC(=O)c1c(N)sc2c1C1CCN2CC1,79.4µM,–,–,–,–,–
CCN(CC)S(=O)(=O)c1ccc(Oc2ccccc2)c(N)c1,–,–,–,·,–,–
CCN(CC)CCN1C(=O)C(=O)/C(=C(/O)c2ccc(OC)cc2)C1c1ccco1 (configuration not stated),40µM,–,–,–,–,–
N/C(Cn1cncn1)=N\NC(=O)c1ccc(Cl)cc1Cl,8.91µM,–,–,–,?,12.6µM
CCN1C=C(Cc2ccccc2C)C2=C(C1)C(c1ccccc1C)C(C#N)=C(N)O2 (configuration not stated),14µM,–,·,45µM,?,56µM
Cc1ccc2nc(-c3ccc(Br)o3)oc(=O)c2c1,–[2.33 µM],–,·,–,–,–
CCc1nnc(NC(=O)C2CC(=O)N(c3ccc(C)cc3)C2)s1 (configuration not stated),?,50µM,·,–,–,–
CCOC(=O)CCSc1nc(N2CCOCC2)c2c(c1C#N)CC(C)(C)OC2,35µM,–,·,–,–,–
COc1ccc(-n2c(Cc3cccn3C)nnc2SCC(=O)Nc2nccs2)cc1,?,–,–,?,–,–
COc1ccc(Nc2nnc(SCC(=O)NC3CCS(=O)(=O)C3)s2)cc1 (configuration not stated),14µM,·,–,–,–,–
CCOc1ccc2[nH]c(=S)[nH]c2c1,?,–,·,–,–,44.7µM
Cc1onc(-c2ccccc2Cl)c1C(=O)Nc1ccc(S(=O)(=O)N2CCCC2)cc1,?,–,–,–,–,–
